Screens: PubChem, SRMLSC
In the library only some 6.8% were active in any assay of this set; here they are far more common.
Spn DPM-DC inh: S. pneumoniae DPM-DC inhibition | purified DPM-DC, PK/LDH coupled NADH fluorescence | calls only at 10 µM | hit rate 0.49% among 65,000;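 active means the 320 compounds with the highest percent inhibition in the single-dose primary screen, excluding strongly autofluorescent ones, cut at about 32% in these data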;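 further: kinetic rate of NADH fluorescence loss reporting ADP formed by the decarboxylase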
Spn MK inh: S. pneumoniae mevalonate kinase inhibition | purified MK, PK/LDH-coupled NADH absorbance 340 nm | inhibition, % at 10 µM | hit rate 0.48% among 65,000;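 active means ranked among the strongest by inhibition in the single 10 µM screen, a fixed top-ranked set picked for dose follow-up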
NADH coupling: inhibitors of enzymes used to reach an NAD/NADH endpoint. coupled PK/LDH NADH assays, four targets. IC50, µM (doses to about 10 µM). hit rate 0.02% among 65,000. AID 774;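 active means single-dose screening hits from any of four coupled enzyme assays that gave an IC50 when retested across doses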;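 further: the DPM-DC format reads NADH fluorescence rather than 340 nm absorbance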
Abs 340nm: compound absorbs light at 340 nm | fold change at 10 µM | 65,000 tested, under 10 active | AID 708 | compound absorbance at 340 nm, fold over control;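 active means at 10 µM dose, initial 340 nm absorbance at least 2 fold that of control wells; inactive means change under 2 fold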;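 further: initial absorbance extrapolated from kinetic A340 decline of NADH oxidation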
Autofluor 339: intrinsic fluorescence of library compounds, ex339/em460 – biochemical, MLSMR library, data from DPM-DC assay, artefact control, profiling panel; fluorescence fold increase at 10 µM; compound autofluorescence, ex339/em460 nm, NADH buffer; hits give high values; 1 = no-compound wells, NADH background; hit rate 5.5% among 65,000;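 active means at 10 µM, mean starting fluorescence two-fold or more over control wells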;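 further: signal is the first read of a kinetic run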
Spn PMK inh: S. pneumoniae PMK inhibition | purified PMK, PK/LDH-coupled NADH absorbance 340 nm | inhibition, % at 10 µM | hit rate 0.49% among 65,000 | AID 539;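 active means top-ranked compounds by inhibition in the single 10 µM screen, taking a fixed number of the strongest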
A number is an active result; - = inactive; . = no result given; + = active, no number.

SMILES	Spn DPM-DC inh	Spn MK inh	NADH coupling	Abs 340nm	Autofluor 339	Spn PMK inh
COc1nc(-c2ccccc2)cc(-c2ccc(OC)c(OC)c2)n1	.	-	-	-	2.2	-
COC(=O)c1cc(=O)nc2sc(-c3cccs3)nn12	.	-	-	-	2.74	-
Cc1nc(SCC(=O)N2CCN(c3ccccc3)CC2)c2c(=O)n(C)c(=O)n(C)c2n1	-	-	-	-	-	-
Cc1oc2c(CN3CCOCC3)c(O)ccc2c(=O)c1-c1ccccc1	.	-	-	-	3.87	-
CCOC(=O)c1cc(=O)n2[nH]c(-c3ccc(C)cc3)cc2n1	.	-	-	-	3.9	-
CC(C)OC(=O)c1nnn(-c2nonc2N)c1CSc1ccccn1	-	-	-	-	-	-
COc1ccccc1-c1nn2c(C(F)(F)F)nnc2s1	-	-	-	-	3	-
CCC(=O)Nc1ccc2oc(-c3cccc(C)c3)nc2c1	.	-	-	-	2.3	-
C=CCOC(=O)Nc1c(C(=O)OC)[nH]c2ccccc12	-	-	-	-	-	-
Cc1[nH]nc2c1C(c1cccc(O)c1)C1=C(CC(C)(C)CC1=O)N2 (stereo not given)	.	-	-	-	4.99	-
N#Cc1cc2c(=O)n3ccccc3nc2n(CCCN2CCOCC2)c1=O	.	-	-	-	3.9	-
O=C(Nc1ccc2oc(-c3cccnc3)nc2c1)c1cc2ccccc2o1	.	-	-	-	2.1	-
O=C(CSc1nc2sc3c(c2c(=O)n1-c1ccccc1)CCCC3)NCc1ccco1	-	-	-	-	-	-
COc1ccccc1N=c1oc2cc(O)ccc2cc1C(N)=O	-	-	-	-	3.6	-
Cc1cc(-c2ccccc2)nc(N2CCN(c3ccccn3)CC2)n1	-	-	-	-	-	-
CC(O)c1nc2ccccc2n1Cc1nnc(-c2ccc(Cl)cc2)o1 (stereo not given)	-	-	-	-	-	-
COc1ccc(S(=O)(=O)Nc2ccc3oc(C)c(C(=O)O)c3c2)cc1	-	-	-	-	-	-
COc1cc2[nH]c3c(=O)n(CCN(C(C)C)C(C)C)cnc3c2cc1OC	.	-	-	-	2.5	-
COc1ccc(-c2nc3cc(NC(=O)Cc4ccc(OC)c(OC)c4)ccc3o2)cc1	.	-	-	-	2.6	-
CCOc1ccccc1Oc1c(C)oc2c(CN3CCN(C)CC3)c(O)ccc2c1=O	.	-	-	-	3.9	-
O=C(NCc1ccccc1)N(Cc1cc2cc3c(cc2[nH]c1=O)OCO3)CC1CCCO1 (stereo not given)	.	-	-	-	3.7	-
CCC(C)(C)n1nnnc1CN(Cc1ccc(Cl)cc1)Cc1ccco1	-	-	-	-	-	-
O=S(=O)(c1ccccc1Cl)N1CCC(O)(c2ccc3c(c2)OCO3)CC1	-	-	-	-	-	-
Cc1ccc(-c2nc(C#N)c(NCCN3CCCCC3)o2)cc1	.	-	-	-	2.1	-
CCOc1cc(N2CCOCC2)c(OCC)cc1NC(=O)Cc1ccc(OC)c(OC)c1	-	-	-	-	-	26
SMILES	Spn DPM-DC inh	Spn MK inh	NADH coupling	Abs 340nm	Autofluor 339	Spn PMK inh
COC(=O)c1cc(NCc2ccc3c(c2)OCO3)ccc1N1CCOCC1	-	-	-	-	-	-
CC1(CC(=O)O)C(=O)N=C2C=CC=CN21 (stereo not given)	.	-	-	-	2.1	-
Cc1cccn2c(=O)c3cc(C(=O)N4CCN(C(=O)c5ccco5)CC4)n(C)c3nc12	.	-	-	-	4.95	-
COc1ccc(-n2c(NC(=O)c3ccco3)c(C#N)c3nc4ccccc4nc32)cc1	+	-	-	-	3	-
CCOc1cc2[nH]c(=O)n(CCCCC(=O)NC3CCCCC3)c(=O)c2cc1OCC	-	-	-	-	2.45	-
CCc1nnc(NC(=O)CN2CCOCC2)s1	-	-	-	-	-	-
CN(C)CCCNc1oc(-c2ccc(Cl)cc2)nc1C#N	.	-	-	-	4.8	-
Cc1[nH]n2c(=O)c3c(nc2c1-c1ccccc1)CCCC3	-	-	-	-	-	-
O=C(NCc1ccco1)c1cc(-c2ccccc2)c(N2CCOCC2)s1	-	-	-	-	-	-
COc1ccc(-c2nc3nc(C)cc(C)n3n2)cc1	.	-	-	-	3.7	-
CNS(=O)(=O)c1cccc(C(=O)OC2CCCCC2=O)c1 (stereo not given)	-	-	-	-	-	28.0
CCc1nnc(NC(=O)C(C)N2C(=O)C3C4C=CC(C4)C3C2=O)s1 (stereo not given)	-	-	-	-	-	-
CCCn1c(CCC(=O)O)ccc1-c1ccc(F)cc1	-	-	-	-	2	-
O=C(COC(=O)CCCNC(=O)c1ccc(Cl)cc1)NC1CC1	-	-	-	-	-	-
CC(=O)N1CCN(c2ccc(NC(=O)c3ccccc3Br)cc2Cl)CC1	-	-	-	-	-	-
COc1ccccc1CNC(=O)COc1ccccc1OC	-	-	-	-	-	-
O=C(CSc1n[nH]c(-c2ccc(S(=O)(=O)NC3CCCCC3)cc2)n1)N1CCCC1	-	-	-	-	2.97	-
O=C(Nc1ccccc1C(=O)Nc1ccccc1C(=O)NCc1ccco1)c1ccco1	-	-	-	-	2.3	-
Cn1nc(-c2ccc(Cl)cc2)c2cc(C(=O)N3CCOCC3)sc21	-	-	-	-	-	-
CCn1cc(C(=O)NC2CCCCC2C)c(=O)c2ccc(C)nc21 (stereo not given)	-	-	-	-	-	-
COCCCn1c(=S)[nH]c2ccc(N3CCOCC3)cc2c1=O	+	-	-	-	3.82	-
O=c1[nH]c(CN2CCCCC2)nc2c1C1(CCCC1)Cc1ccccc1-2	-	-	-	-	-	-
CCn1nc(NC(=O)c2cccnc2)c2cc3ccccc3nc21	-	-	-	-	-	-
CCOc1cc2oc(=O)c3c(c2cc1Cl)CCC3	-	-	-	-	-	-
COc1ccc(CN(C(=O)CSc2nnc(-c3ccccc3F)o2)c2ccc(F)cc2)cc1	-	-	-	-	-	-
SMILES	Spn DPM-DC inh	Spn MK inh	NADH coupling	Abs 340nm	Autofluor 339	Spn PMK inh
CCOC(=O)CSc1nc2cc(OCC)ccc2cc1C#N	-	-	-	-	2.62	-
CCOC(=O)c1cc(-c2ccc3c(c2)OCO3)nc2onc(C)c12	.	-	-	-	3.3	-
Cc1ccc2[nH]c(=O)c(CN(CCO)C(=O)NCc3ccccc3)cc2c1	-	-	-	-	-	-
O=c1oc2cc(O)ccc2c2oc3cc(O)ccc3c12	.	-	-	-	2.4	-
COC(=O)c1ccc(COc2cccc(OC)c2)o1	-	-	-	-	-	-
O=C(CSc1nnnn1C1CCCCC1)Nc1nc2c(s1)CCCC2	-	-	-	-	-	-
CCOC(=O)c1nnn(-c2nonc2N)c1CN(C)Cc1ccccc1	-	-	-	-	-	-
O=C(c1cnn2c(C(F)(F)F)cc(-c3ccc4c(c3)OCO4)nc12)N1CCCCC1	-	-	-	-	-	-
CCOC(=O)CC(=O)CSc1nc(-c2cccnc2)ccc1C#N	.	-	-	-	2.11	-
Cc1cc(C)c(S(=O)(=O)NCc2cn3c(C)csc3n2)c(C)c1	-	-	-	-	-	-
